beta cell repl: MIN6 beta-cell proliferation induction. MIN6 cells proliferation, ATPlite luminescence, 48 h; cells starved in 0.2% serum; 100% = growth in 10% serum. proliferation, % at 10 µM. actives 0.29% (n = 330,000). AID 2380;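 active = compounds whose signal lies at least 3.5 SD above the mean of all wells on their plate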;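 also: 0% = DMSO-treated cells in low-serum medium and 100% = 10% serum control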
Platelet DG rel: modulates dense granule release in human platelets; inhibition, %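 (compounds screened at 7.5 µM in platelet-rich plasma)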; AID 1663; human platelet-rich plasma, SFLLRN dense granule ATP release, luminescence; actives 0.22% (n = 300,000);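 active = mean replicate score, as percent of positive control, at or above 50; inconclusive = mean below 50 but at least one replicate at or above 50; inactive = mean and every replicate below 50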
GRK2 aptamer HTS: human GRK2 inhibition via aptamer displacement. bead flow cytometry, FAM-aptamer displacement from GRK2. inhibition of aptamer binding, % at 10 µM. actives 0.59% (n = 330,000);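 active = inhibition of aptamer binding above 40%, roughly 3 SD of noise, on plates passing a quality check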;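 also: median bead fluorescence of bound FAM aptamer so fluorescent compounds give negative values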
Target sequence (P25098 whole entry, looked up): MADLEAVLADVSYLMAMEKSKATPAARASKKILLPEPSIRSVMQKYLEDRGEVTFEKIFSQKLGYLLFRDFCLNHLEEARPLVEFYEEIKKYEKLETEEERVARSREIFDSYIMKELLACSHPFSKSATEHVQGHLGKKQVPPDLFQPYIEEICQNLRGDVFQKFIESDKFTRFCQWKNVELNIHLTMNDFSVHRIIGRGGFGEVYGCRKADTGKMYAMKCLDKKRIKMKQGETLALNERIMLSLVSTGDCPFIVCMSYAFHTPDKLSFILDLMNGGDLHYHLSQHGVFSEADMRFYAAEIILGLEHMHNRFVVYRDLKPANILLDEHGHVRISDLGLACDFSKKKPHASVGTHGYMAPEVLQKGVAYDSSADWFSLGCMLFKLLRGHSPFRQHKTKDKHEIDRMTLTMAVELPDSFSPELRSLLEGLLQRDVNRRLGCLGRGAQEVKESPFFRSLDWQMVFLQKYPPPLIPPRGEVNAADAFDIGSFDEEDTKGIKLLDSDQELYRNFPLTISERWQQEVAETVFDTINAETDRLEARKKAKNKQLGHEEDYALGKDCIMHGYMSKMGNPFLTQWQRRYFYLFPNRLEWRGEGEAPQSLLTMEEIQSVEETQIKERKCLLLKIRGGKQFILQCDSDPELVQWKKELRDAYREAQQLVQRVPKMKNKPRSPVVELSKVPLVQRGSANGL
NTR1 ag: agonists of human neurotensin receptor NTR1; actives 0.17% (n = 330,000); AID 493036; NTR1-U2OS beta-arrestin-GFP spot imaging, agonist mode; activation, % at 20 µM;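 active = activation at or above 40% of the spot to cytoplasm intensity ratio, with at least 20 cells analyzed; inconclusive = wells under 20 cells, flagged as cytotoxic or low count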;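 also: 0% = DMSO without peptide and 100% = 100 nM NTR1 peptide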
GRK2 inh confirm: confirmation of human GRK2 inhibitors displacing RNA aptamer; shares compounds with GRK2 aptamer HTS; bead-bound GRK2, FAM-aptamer displacement, flow cytometry; aptamer displacement, % at 10 µM; actives 4% (n = 2,000); AID 504451;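 active = aptamer displacement above 40%, near three times the noise of non-fluorescent compounds, on plates passing quality checks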;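 also: negative values mostly reflect intrinsic compound fluorescence rather than true enhancement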
FAM quench CP1: quenches fluorescent RNA aptamer, GRK2 hit artifact | shares compounds with GRK2 aptamer HTS | Carboxyfluorescein RNA aptamer on beads, flow cytometry quenching; stronger effect = lower value | fluorescence response (% of DMSO), % at 10 µM | 2,000 tested, under 10 active | AID 504580;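 active = compounds that quench the bead-bound fluorescent RNA probe, cutting fluorescence to under half of the solvent control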;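 also: counterscreen run without GRK2 so only probe quenching by compound is measured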
GRK2 confirm 2: confirmation of human GRK2 inhibitors binding RNA aptamer site; bead-bound GRK2, FAM-aptamer displacement, flow cytometry; inhibition of aptamer binding, % at 10 µM; 360 tested, under 10 active; shares compounds with GRK2 aptamer HTS;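 active = inhibition of aptamer binding above 40%, about triple the noise seen with nonglowing compounds, on plates passing quality control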;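 also: negative values mostly come from compounds that fluoresce themselves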
Aptamer quench 2: counter-screen for GRK2 aptamer inhibitors: fluorescent aptamer quenchers | change in fluorescence (kMESF span), kMESF (concentration not given with the values) | 25 tested, under 10 active | AID 504819 | shares compounds with GRK2 aptamer HTS | Streptavidin beads, FAM-RNA aptamer fluorescence quenching, flow cytometry;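 active = compounds quenching the bead-bound labeled aptamer, with fluorescence dropping by more than 37 kMESF over the dose range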
FAM quench SP: aptamer fluorescence quenching in GRK2 counter-screen; carboxyfluorescein RNA aptamer beads, flow cytometry quenching; stronger effect = lower value; shares compounds with GRK2 aptamer HTS; 360 tested, under 10 active; fluorescence response vs DMSO, % at 10 µM; AID 588494;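 active = response vs DMSO under 50%, meaning signal dropped by over half, treated as fluorescence quencher; inconclusive = no clear call, values can overlap the other calls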;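 also: labelled aptamer on streptavidin beads without GRK2 as a quench counter-screen; 100% = bead fluorescence of DMSO wells and lower means quenching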
FAM quench DR: counter-screen for GRK2 aptamer binding inhibitors: aptamer fluorescence quenching. shares compounds with GRK2 aptamer HTS. Bead-bound FAM RNA aptamer fluorescence quenching, flow cytometry; stronger effect = lower value. fluorescence ratio to DMSO, % at 11.1 µM. 35 tested, under 10 active;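 active = compounds that dim the fluorescent label, raw bead signal shifting by over 33 units between lowest and highest dose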
* hit, by the source's call; ? = inconclusive; nt = no result given. Rows were chosen to be rich in hits. Some 1.2% of all compounds tested hit in one or more screens of this group.

SMILES | beta cell repl | Platelet DG rel | GRK2 aptamer HTS | NTR1 ag | GRK2 inh confirm | FAM quench CP1 | others
CS(=O)(=O)N(Cc1ccc(Cl)cc1)c1ccc(C(=O)N/N=C/c2cc3ccccc3nc2Cl)cc1 | 0 | -27 | 0 | 17 | nt | nt
COCCSc1nnc(NC(=O)CCS(=O)(=O)c2ccccc2)s1 | -2 | -1 | 0 | -2 | 0 | 100
CCC(=O)Nc1cccc(-c2cc3ccccc3oc2=O)c1 | -1 | 0 | 96* | 0 | 0 | 97
COc1ccc(C)cc1NC(=O)Cc1c(C(=O)O)n(C)c2ccccc12 | -1 | 9 | 0 | 1 | nt | nt
COc1ccc(Cl)cc1Nc1nnc(-c2ccncc2)s1 | -2 | nt | 55* | 1 | -11 | 103
CC(C)(C)c1ccc(OCCC(=O)OCC(=O)Nc2ccc(N3CCOCC3)cc2)cc1 | -1 | 0 | 3 | 0 | nt | nt
O=C(CCS(=O)(=O)c1ccc(Br)cc1)Nc1ccc(Br)cc1F | -1 | 21 | 70* | 1 | nt | nt | GRK2 confirm 2=0;Aptamer quench 2=-2.3;FAM quench SP=100;FAM quench DR=98
Cc1ccc(NC(=O)COc2cccc3c2OC(C)(C)C3)c(O)c1 | 4 | nt | 0 | -1 | nt | nt
O=C(/C=C/c1ccc(O)c(O)c1)O[C@@H]1C[C@](O)(C(=O)O)C[C@@H](O)[C@H]1O | -1 | 1 | 16 | 4 | -3 | 100
O=C(CSc1nc2ccccc2[nH]1)Nc1ccc2c(c1)OCCO2 | -3 | -3 | 0 | 0 | nt | nt | GRK2 confirm 2=-49;FAM quench SP=100
COCc1cc(C)nc(N/N=C/c2ccc(Cl)c(Cl)c2)c1C#N | -2 | -4 | 85* | 0 | 2 | 101
O=C(COC(=O)c1ccc(S(=O)(=O)N2CCCC2)cc1)Nc1cccc(Br)c1 | -4 | nt | 3 | -2 | nt | nt
Cc1cc(C)n(C(=O)CN(C)S(=O)(=O)c2ccc([N+](=O)[O-])cc2)n1 | -1 | 0 | 0 | -1 | nt | nt
CC(=O)/C=C\c1ccccc1OC(=O)c1cc2ccccc2oc1=O | -2 | 11 | 0 | 3 | nt | nt
CCCCN(C(=O)c1ccncc1)c1c(N)n(CCC)c(=O)[nH]c1=O | -2 | nt | 2 | 0 | nt | nt
O=C(CN1C(=O)NC(Cc2ccccc2)C1=O)Nc1ccccc1F (configuration not stated) | -2 | nt | 44* | 0 | nt | nt | GRK2 confirm 2=26;FAM quench SP=100
COCCn1c(-c2ccc(OC)cc2)c(-c2ccc(OC)cc2)oc1=O | -5 | 12 | 6 | 2 | nt | nt
Cc1nc(C)c(NC(=O)N2CCc3ccccc32)cc1NC(=O)N1CCc2ccccc21 | -4 | nt | 6 | -1 | nt | nt
O=C(CNC(=O)c1ccccc1F)N/N=C/c1ccc2c(c1)OCO2 | 0 | -15 | 82* | 0 | -2 | 101
CC(C)Cc1ccc(C#N)c(SCC(N)=O)n1 | -1 | 1 | 75* | 0 | 2 | 91
O=C(c1cc(COc2cccc(C(F)(F)F)c2)on1)N1CCC(Oc2cccnc2)CC1 | -5 | 6 | 0 | 1 | nt | nt
COc1ccc(CN(C)C(=O)Cn2ccsc2=N)cc1OC | -1 | 1 | 0 | 0 | 4 | 96
CCOc1ccc(C(C)NC(=O)C2CCCC2)cc1 (configuration not stated) | 3 | 1 | 0 | 1 | nt | nt
Cc1ccc(S(=O)(=O)NCc2ccc3c(c2)cc(C)n3C)cc1 | -7 | -2 | 21 | -4 | nt | nt
Cc1ccc(C)c(N2N=C(C(=O)N(CC(C)C)c3c(N)n(Cc4ccccc4)c(=O)[nH]c3=O)CCC2=O)c1 | 3 | -2 | 1 | 0 | 0 | 104
SMILES | beta cell repl | Platelet DG rel | GRK2 aptamer HTS | NTR1 ag | GRK2 inh confirm | FAM quench CP1 | others
O=C(OCCN1CCCC1)C1(c2ccccc2)CCCC1 | nt | -9 | nt | nt | nt | nt
Cc1c(NS(=O)(=O)c2cccc(C(=O)NC(C)c3ccccc3)c2)c(=O)n(-c2ccccc2)n1C (configuration not stated) | nt | nt | nt | nt | 0 | 104
Cc1ccc2oc(-c3ccc(NC(=O)c4ccncc4)cc3O)nc2c1 | -1 | 4 | 0 | 25 | nt | nt
Cc1ccccc1-c1nc(CN2CCCC(C(=O)NCc3cccnc3)C2)c(C)o1 (configuration not stated) | -2 | 4 | 0 | -1 | 1 | 108
CCc1sc(C(=O)Nc2nccs2)cc1C | -3 | 9 | 30 | 1 | 0 | 97
Cc1ccc2oc(=O)c(-c3ccc(O)cc3)c(C)c2c1 | -4 | nt | 0 | 0 | nt | nt
Cc1ccc(NC(=O)c2cccc(S(=O)(=O)N3CCN(c4ccccc4)CC3)c2)nc1 | -2 | 9 | 100* | 1 | -2 | 100
COc1ccc(NC(=O)N2CCN(c3nc4ccccc4n3C(C)C)CC2)cc1 | 5 | 5 | 2 | 1 | nt | nt
COc1ccccc1OCCC(=O)Nc1cccc(S(=O)(=O)N2CCOCC2)c1 | -4 | nt | 97* | 3 | 0 | 101
COc1cc(C(=O)N/N=C/c2ccc(OC(=O)c3cccc(C)c3)c(OC)c2)ccc1O | -7 | 3 | 0 | 9 | nt | nt
CCOC(=O)c1ccc2nc(NC(=O)C(C)C)sc2c1 | -4 | 15 | 62* | 2 | -1 | 97
COc1ccc(OC)c2c1C(=O)c1ccccc1C2=O | -2 | -4 | 2 | -2 | nt | nt
O=C(NCc1ccc(F)cc1)c1cc2c(cc1Cl)N1CCCCCC1=NS2(=O)=O | 1 | nt | 2 | 6 | nt | nt
COC(=O)c1ccc(C(C(=O)NC2CCCCC2)N(Cc2ccccc2)C(=O)Cc2cccs2)cc1 (configuration not stated) | -2 | -6 | 3 | 2 | nt | nt
O=C(CCN1C(=O)/C(=C/c2cccs2)SC1=S)Nc1cccc(C(=O)O)c1 | -1 | -2 | 1 | -1 | nt | nt
COc1ccc(NC(=O)c2ccco2)cc1NC(=O)c1ccco1 | 0 | 0 | 1 | 2 | nt | nt
O=C(C1CCCN(S(=O)(=O)c2cccc3nsnc23)C1)N1CC=C(c2ccccc2)CC1 (configuration not stated) | -1 | nt | 1 | 4 | -7 | 102
Cc1ccc(C(=O)OCc2nc3ccsc3c(=O)[nH]2)o1 | -4 | -32 | 2 | -1 | nt | nt
COc1cccc(C(=O)Nc2cccc(-c3ccc4nncn4n3)c2)c1OC | 1 | -1 | 17 | 2 | nt | nt

Screening data (PubChem BioAssay)
